In test [1] the test system is Wnt5a (protein binding on small-molecule microarray). The test can be described thus: Wnt5a binders on small-molecule microarray, primary screen, biophysical, 635/667 nm fluorescence (AID 1142).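 Also: fluorescence read at 667 nm with signal to noise per printed feature.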 As to conditions: 635 nm fluorescence, higher = more signal.
A short description of test [2]: cell viability in Huh7 cells, primary screen, cytotoxicity control for HCV replication inhibitor project, CellTiter-Glo luminescence, basal, 48 h (AID 1143).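 Also: Huh7 hepatoma cells carrying a hepatitis C replication reporter with no stimulus; test concentration not given here.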 The conditions noted are these: Huh7 HCV replicon, higher = more signal, called active from +8 up or from −8 down.
Test [3] is described as follows: P. aeruginosa biofilm formation inhibitors, primary screen, PAO1 strain, BacTiter-Glo luminescence, LB-PBS (AID 1144). The conditions noted are these: 12 h, higher = more signal.
Test [4] can be described thus: CREB reporter modulators without forskolin, primary screen, cell-based, PC12, CRE-LacZ reporter, unstimulated (AID 1145). As to conditions: no forskolin, luminescence, 4.5 h, higher = more signal, called active from +8 up or from −8 down.
A short description of test [5]: CREB reporter modulators under forskolin, primary screen, cell-based, PC12, CRE-LacZ reporter, forskolin-stimulated (AID 1146).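 Also: PC12 cells with 6xCRE LacZ reporter stimulated by forskolin 10 µM; beta-galactosidase reporter signal reflecting CREB driven transcription.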 The conditions noted are these: luminescence, 4.5 h, higher = more signal, called active from +8 up or from −8 down.
Test [6] addresses Streptavidin (Streptomyces avidinii) (UniProt P22629). Put plainly: streptavidin binders on small-molecule microarray, primary screen, artefact control for SMM compound annotation, biophysical, 635/667 nm fluorescence (AID 1147).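 Also: signal reflects streptavidin binding to arrayed compounds as a control protein.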 The conditions noted are these: streptavidin binding, higher = more signal.
Test [7] is described as follows: small-molecule binders of probe aInhba, primary screen, biochemical, small-molecule microarray, 635/667 nm fluorescence (AID 1148).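 Also: score merges 667nm spot fluorescence with signal-to-noise for antibody binding to printed compounds.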 As to conditions: higher = more signal.
The target in test [8] is Torsin-1A (Homo sapiens) (UniProt O14656). Put plainly: torsin A binders from cell lysate, primary screen, small-molecule microarray, wild-type, 635/667 nm (AID 1149). The conditions noted are these: COS7 hTOR1A-WT lysate, 635 nm fluorescence, higher = more signal.
For test [9] the target is unchanged. Put plainly: small-molecule binders of mutant TOR1A in lysate, primary screen, cell lysate, small-molecule microarray, COS7 lysate, 635/667 nm fluorescence (AID 1150).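 Also: score pools 667 nm emission and signal to noise measuring lysate protein binding.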 As to conditions: COS7 hTOR1A mutant lysate, 635 nm fluorescence, higher = more signal.
The subject of test [10] is Sonic hedgehog protein (Shh). Put plainly: small-molecule binders of Shh protein, primary screen, biochemical, small-molecule microarray, 635/667 nm fluorescence (AID 1151).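 Also: Shh protein binding to compounds spotted on small-molecule microarray slides; score combines spot fluorescence intensity with signal-to-noise across triplicate slides.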 As to conditions: small-molecule microarray binding, 635 nm fluorescence; higher = more signal.
Test [11] can be described thus: E. coli DRC41 culture turbidity changes, primary screen, E. coli filamentation inducer project, strain DRC41, OD650, 48 h (AID 1152).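 Also: E. coli MC1000 strain DRC41 lacking acrAB efflux pump and sulA.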 As to conditions: E. coli DRC41 (acrAB sulA), higher = more signal, called active from +8 up or from −8 down.
A short description of test [12]: small-molecule binders of probe aLefty1, primary screen, biochemical, small-molecule microarray, 635/667 nm fluorescence (AID 1153).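 Also: score merges spot fluorescence with signal-to-noise ratio from the scanned slide images.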 As to conditions: higher = more signal.
A short description of test [13]: PSAC antagonists in infected red cells, primary screen, cell-based, P. falciparum Indochina, OD700, 1 h (AID 1154). The conditions noted are these: P. falciparum Indochina infected RBC osmotic lysis, higher = more signal, called active from +8 up or from −8 down.
Test [14] can be described thus: PSAC antagonists in infected red cells, primary screen, cell-based, P. falciparum Indochina, OD700, 2 h (AID 1155).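 Also: lysis reports solute entry through the parasite surface anion channel PSAC; channel blockers reduce lysis of infected cells.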 The conditions noted are these: P. falciparum Indochina infected erythrocytes, osmotic lysis OD700; higher = more signal, called active from +8 up or from −8 down.
A short description of test [15]: osmotic lysis modulators in infected erythrocytes, primary screen, PSAC antagonist project, cell-based, P. falciparum Indochina, OD700, 3 h (AID 1156). As to conditions: higher = more signal, called active from +8 up or from −8 down.
A short description of test [16]: PSAC antagonists in infected red cells, primary screen, cell-based, P. falciparum Indochina, OD700, 18 h (AID 1157). As to conditions: P. falciparum Indochina infected erythrocytes, osmotic lysis OD700, 18 h; higher = more signal, called active from +8 up or from −8 down.
The nature of test [17]: modulators of S6 phosphorylation in cells, primary screen, cell-based, A549, cytoblot, luminescence, serum-stimulated (AID 1158).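 Also: serum-stimulated A549 lung adenocarcinoma cells; signal is phosphorylated S6 detected by cytoblot immunostaining with HRP secondary.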 The conditions noted are these: A549 phospho-S6 cytoblot, 5 h, higher = more signal.
Test [18] concerns the target NADPH oxidase 2 (Homo sapiens) (UniProt P04839). Put plainly: NOX2-dependent H2O2 signal modulators, primary screen, NOX inhibitor project, cell-based, HEK293-NOX2, PMA-stimulated, Amplex Red fluorescence (AID 1159). Also: test concentration not given here. As to conditions: 45 min, higher = more signal, called active from +8 up or from −8 down.
In test [19] the target is NADPH oxidase 4 (Homo sapiens) (UniProt Q9NPH5). The test can be described thus: NOX4-dependent H2O2 signal modulators, primary screen, NOX inhibitor project, cell-based, HEK293-NOX4, tetracycline-induced, Amplex Red fluorescence (AID 1160). The conditions noted are these: 45 min, higher = more signal, called active from +8 up or from −8 down.
The target in test [20] is NADPH oxidase 5 (Homo sapiens) (UniProt Q96PH1). Put plainly: NOX5-dependent H2O2 signal modulators, primary screen, NOX inhibitor project, cell-based, HEK293-NOX5, Amplex Red fluorescence (AID 1161). The conditions noted are these: HEK293-NOX5, ionomycin, 45 min, higher = more signal.

This note sets out measurements from PubChem BioAssay.

Calls of active or inactive are those of the source. Unless noted, no rule for the calls is given here.

Streptavidin (Streptomyces avidinii), sequence (P22629 whole entry, looked up): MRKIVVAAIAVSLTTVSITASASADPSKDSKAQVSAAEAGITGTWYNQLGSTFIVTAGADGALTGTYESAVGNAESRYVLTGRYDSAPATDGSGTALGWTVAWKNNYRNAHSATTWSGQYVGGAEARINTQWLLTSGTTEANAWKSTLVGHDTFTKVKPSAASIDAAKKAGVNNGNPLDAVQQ
NADPH oxidase 2 (Homo sapiens), sequence (P04839 whole entry, looked up): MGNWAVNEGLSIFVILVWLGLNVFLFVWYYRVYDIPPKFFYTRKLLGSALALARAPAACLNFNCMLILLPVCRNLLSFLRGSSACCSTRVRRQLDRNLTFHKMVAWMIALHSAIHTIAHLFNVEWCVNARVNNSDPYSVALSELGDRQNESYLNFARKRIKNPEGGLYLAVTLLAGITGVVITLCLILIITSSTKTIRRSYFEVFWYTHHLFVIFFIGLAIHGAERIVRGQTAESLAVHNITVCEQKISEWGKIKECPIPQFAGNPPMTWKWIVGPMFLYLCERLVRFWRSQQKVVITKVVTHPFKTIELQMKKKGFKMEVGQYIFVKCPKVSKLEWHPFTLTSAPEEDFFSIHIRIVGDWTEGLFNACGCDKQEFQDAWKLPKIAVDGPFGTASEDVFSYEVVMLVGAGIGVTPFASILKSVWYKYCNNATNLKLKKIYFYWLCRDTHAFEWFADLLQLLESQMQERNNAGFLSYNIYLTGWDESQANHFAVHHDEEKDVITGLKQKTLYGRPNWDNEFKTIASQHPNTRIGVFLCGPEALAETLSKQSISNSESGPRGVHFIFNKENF
NADPH oxidase 4 (Homo sapiens), sequence (Q9NPH5 whole entry, looked up): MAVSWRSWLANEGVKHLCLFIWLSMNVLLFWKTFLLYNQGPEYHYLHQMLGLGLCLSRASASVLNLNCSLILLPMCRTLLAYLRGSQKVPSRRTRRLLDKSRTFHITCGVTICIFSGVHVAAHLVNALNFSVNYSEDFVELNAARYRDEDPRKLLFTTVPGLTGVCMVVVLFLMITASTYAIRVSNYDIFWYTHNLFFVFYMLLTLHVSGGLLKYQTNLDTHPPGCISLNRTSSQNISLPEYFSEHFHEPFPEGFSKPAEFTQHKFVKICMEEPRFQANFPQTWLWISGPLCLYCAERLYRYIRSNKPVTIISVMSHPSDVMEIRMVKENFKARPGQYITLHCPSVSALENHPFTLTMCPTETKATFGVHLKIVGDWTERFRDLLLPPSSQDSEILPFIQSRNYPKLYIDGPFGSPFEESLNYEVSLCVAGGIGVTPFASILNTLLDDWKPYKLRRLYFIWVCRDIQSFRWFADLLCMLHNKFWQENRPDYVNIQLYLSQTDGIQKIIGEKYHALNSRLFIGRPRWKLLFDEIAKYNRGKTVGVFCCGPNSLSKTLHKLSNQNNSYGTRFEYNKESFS
NADPH oxidase 5 (Homo sapiens), sequence (Q96PH1 whole entry, looked up): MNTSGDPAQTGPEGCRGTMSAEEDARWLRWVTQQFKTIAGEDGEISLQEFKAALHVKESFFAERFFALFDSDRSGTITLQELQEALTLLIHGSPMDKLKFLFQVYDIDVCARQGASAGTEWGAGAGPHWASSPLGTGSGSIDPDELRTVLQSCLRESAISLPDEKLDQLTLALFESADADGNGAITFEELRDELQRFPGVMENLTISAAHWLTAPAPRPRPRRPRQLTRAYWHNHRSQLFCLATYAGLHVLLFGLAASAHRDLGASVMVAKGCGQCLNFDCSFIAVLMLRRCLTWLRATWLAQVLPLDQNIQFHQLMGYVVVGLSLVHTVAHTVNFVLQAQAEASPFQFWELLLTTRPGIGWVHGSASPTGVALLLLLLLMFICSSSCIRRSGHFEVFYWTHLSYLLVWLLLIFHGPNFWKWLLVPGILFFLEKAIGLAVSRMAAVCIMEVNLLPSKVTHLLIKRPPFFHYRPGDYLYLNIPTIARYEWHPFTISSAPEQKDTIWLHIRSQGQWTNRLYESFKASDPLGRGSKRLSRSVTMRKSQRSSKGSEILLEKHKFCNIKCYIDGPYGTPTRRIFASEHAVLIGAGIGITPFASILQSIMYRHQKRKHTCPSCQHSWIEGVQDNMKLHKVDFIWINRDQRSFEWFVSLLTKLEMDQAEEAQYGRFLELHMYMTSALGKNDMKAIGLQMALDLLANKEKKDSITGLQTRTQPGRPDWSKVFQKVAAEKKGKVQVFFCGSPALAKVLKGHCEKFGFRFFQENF
Torsin-1A (Homo sapiens), sequence (O14656 whole entry, looked up): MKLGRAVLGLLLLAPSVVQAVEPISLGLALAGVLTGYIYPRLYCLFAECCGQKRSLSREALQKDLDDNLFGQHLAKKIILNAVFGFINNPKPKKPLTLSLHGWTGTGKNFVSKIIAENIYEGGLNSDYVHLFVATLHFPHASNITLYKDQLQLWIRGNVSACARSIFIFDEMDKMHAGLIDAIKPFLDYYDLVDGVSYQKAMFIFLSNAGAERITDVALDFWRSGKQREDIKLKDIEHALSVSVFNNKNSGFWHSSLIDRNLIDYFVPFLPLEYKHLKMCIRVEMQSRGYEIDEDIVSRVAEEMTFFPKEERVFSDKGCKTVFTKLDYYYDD

Turning to `CCOC(=O)C[C@H]1[C@H](OC(=O)Cc2ccc3c(c2)OCO3)[C@@H](NC(=O)c2ccc3ccccc3n2)c2cc(OCCCO)ccc2N1C(=O)Cc1ccc(OC)cc1`, the composite z-score was 0.0586 in test [1]; 0.417 in test [6]; -0.101 in [7]; 0.509 with Torsin-1A (Homo sapiens) [8]; 0.744 with Torsin-1A (Homo sapiens) [9]; 0.902 in [10]. Besides, the composite z-score in [12] was -0.0573. Moreover, the z-score in test [2] is -1.01 (inactive); in [3], -0.885 (inactive); in [4], 3.29 (inactive); in test [5], 0.637 (inactive); in [11], 2.14 (inactive); in test [13] it was 21.8 (active). Further, the z-score in test [14] was 5.31 (inactive); in [15] it was -0.997 (inactive); in test [16], 0.0217 (inactive); in [17], 2.03; in [18], -1.47 (inactive); in test [19] it was 0.824 (inactive). This compound also gave a z-score in test [20] of 0.159.

Consider `CN(C)CCCNC(=O)[C@@H]1c2ccccc2C(=O)N(Cc2ccccc2C(F)(F)F)[C@H]1c1ccc(CO)cc1`, for which the composite z-score in test [1] is 0.0246; in test [6] it was -0.734; in [7], -0.16; with Torsin-1A (Homo sapiens) [8], 0.0406; with Torsin-1A (Homo sapiens) [9] it was -0.0393; in test [10], 0.547. Further, in test [12], the composite z-score is -0.103. Besides, the z-score is -0.574 (inactive) in test [2]; 0.405 (inactive) in [3]; -0.206 (inactive) in test [4]; -0.951 (inactive) in [5]; 1.77 (inactive) in test [11]; 2.54 (inactive) in test [13]. The z-score in test [14] was 0.793 (inactive); in test [15], 1.21 (inactive); in test [16], 0.64 (inactive); in test [17], -0.0975; in test [18] it was 0.383 (inactive); in test [19], 1.03 (inactive). Moreover, in test [20], the z-score came to 1.11.

For the compound `COc1ccc([Si](C)(C)[C@@H]2[C@@H](CC(=O)N(CCO)Cc3ccccc3)O[C@]3(C(=O)N(Cc4ccc(N5C(=O)c6cccc7cccc5c67)cc4)c4ccccc43)[C@H]2C)cc1`, the composite z-score was 0.0547 in [1]; 0.22 in test [6]; -0.0112 in test [7]; 0.37 with Torsin-1A (Homo sapiens) [8]; 0.0705 with Torsin-1A (Homo sapiens) [9]; 1.8 in test [10]. Also, the composite z-score in test [12] was found to be 0.004. Besides, the z-score in test [2] is -4.28 (inactive); in [3] it was -0.298 (inactive); in [4] it was 0.12 (inactive); in test [5] it was -0.204 (inactive); in [11], -0.414 (inactive); in test [13] it was 7.3 (inactive). For the same compound, the z-score was 2.33 (inactive) in test [14]; 0.296 (inactive) in test [15]; 1.14 (inactive) in test [16]; 0.487 in test [17]; 1.28 (inactive) in [18]; -0.496 (inactive) in test [19]. Besides, the z-score in test [20] was determined as 2.72.

For `COCCCNC(=O)[C@@]1(CCC(=O)OC(C)(C)C)COC(c2ccc(OCCCO)cc2)=N1`, the composite z-score was 0.23 in test [1]; 0.905 in [6]; 0.204 in test [7]; 0.589 with Torsin-1A (Homo sapiens) [8]; 1.4 with Torsin-1A (Homo sapiens) [9]; -0.98 in [10]. The composite z-score in test [12] stood at 0.205. Moreover, the z-score in [2] was -1.7 (inactive); in [3], -0.126 (inactive); in test [4] it was 0.195 (inactive); in test [5], 0.706 (inactive); in test [11], 0.42 (inactive); in [13], 23.6 (active). The z-score was 4.91 (inactive) in test [14]; 0.873 (inactive) in [15]; 0.766 (inactive) in test [16]; -0.169 in test [17]; -2.51 (inactive) in test [18]; 0.195 (inactive) in [19]. Besides, in [20], the z-score was -0.0784.

For the compound `O=C1NC(=O)C2C1C=CC(C(O)c1ccc([N+](=O)[O-])cc1)N2Nc1ccccn1` (stereo not given), the composite z-score was -0.0851 in test [1]; -0.115 in test [6]; -0.0059 in [7]; 0.419 with Torsin-1A (Homo sapiens) [8]; -0.306 with Torsin-1A (Homo sapiens) [9]; -0.371 in test [10]. Further, the composite z-score in [12] was -0.112. The z-score was 1.06 (inactive) in test [2]; -0.295 (inactive) in test [3]; -0.133 (inactive) in test [4]; -0.728 (inactive) in [5]; -0.55 (inactive) in test [11]; 0.406 (inactive) in test [13]. For the same compound, the z-score is 0.74 (inactive) in [14]; 0.067 (inactive) in test [15]; 0.581 (inactive) in [16]; -0.466 in [17]; -0.728 (inactive) in test [18]; -2.61 (inactive) in test [19]. The compound also registered a z-score in test [20] of -1.96.

In the case of `O=C1O[C@@H](c2ccccc2)[C@@H](c2ccccc2)N2[C@@H](c3ccc(OCCO)cc3)[C@]3(C(=O)Nc4ccc(C#CC5(O)CCCCCC5)cc43)[C@@H](C(=O)O)[C@H]12`, the composite z-score in test [1] is 0.213; in test [6] it was 0.351; in test [7] it was -0.0695; with Torsin-1A (Homo sapiens) [8] it was 0.562; with Torsin-1A (Homo sapiens) [9], 0.695; in test [10], 0.633. The composite z-score in test [12] is -0.0862. Besides, the z-score in test [2] is -0.72 (inactive); in [3], -0.448 (inactive); in [4], -0.0246 (inactive); in [5] it was 0.371 (inactive); in test [11], 1.87 (inactive); in test [13], -1.17 (inactive). Besides, the z-score was -0.927 (inactive) in [14]; -8.35 (active) in test [15]; -0.76 (inactive) in test [16]; 0.169 in test [17]; 2.21 (inactive) in test [18]; -0.56 (inactive) in test [19]. The compound further yielded a z-score in test [20] of 0.314.

Regarding `Cc1ccc(S[C@]2(C(=O)NCCCN(C)C)CC(=O)N(Cc3ccccc3C(F)(F)F)[C@@H]2c2ccc(CO)cc2I)cc1`, the composite z-score in test [1] is -0.379; in test [6] it was -0.493; in [7] it was 0.189; with Torsin-1A (Homo sapiens) [8], 0.22; with Torsin-1A (Homo sapiens) [9], -0.144; in test [10], -0.117. Moreover, the composite z-score in [12] was -0.629. Moreover, the z-score in [2] was -1.13 (inactive); in test [3] it was 0.323 (inactive); in [4] it was -0.464 (inactive); in test [5], 1.66 (inactive); in test [11] it was -0.527 (inactive); in test [13], 3.14 (inactive). The z-score in [14] is 0.684 (inactive); in test [15] it was 0.32 (inactive); in test [16], 0.377 (inactive); in test [17], -0.579; in [18] it was -0.632 (inactive); in [19], -1.08 (inactive). The z-score in test [20] worked out at 1.96.

Take `O=C1O[C@H](c2ccccc2)[C@H](c2ccccc2)N2[C@H]1[C@@H](C(=O)O)[C@]1(C(=O)Nc3ccc(C#CCCO)cc31)[C@H]2c1ccc(OCCO)cc1`: the composite z-score in test [1] came out at 0.48; in [6], 0.468; in test [7] it was 0.0082; with Torsin-1A (Homo sapiens) [8], 0.865; with Torsin-1A (Homo sapiens) [9], 1.08; in test [10], 0.314. In addition, in test [12], the composite z-score came out at 0.154. Also, the z-score in [2] was -0.33 (inactive); in [3] it was 0.982 (inactive); in test [4] it was 1.17 (inactive); in [5] it was 0.147 (inactive); in [11], 0.761 (inactive); in test [13], 4.88 (inactive). Further, the z-score is 0.927 (inactive) in test [14]; 0.232 (inactive) in test [15]; 0.138 (inactive) in test [16]; 0.112 in test [17]; 1.43 (inactive) in test [18]; 1.21 (inactive) in test [19]. Besides, the z-score in test [20] is 0.51.
